# A selection follows. How many sequences the whole screen found active is unknown. Unmarked numbers belong to inactive results.
# B1: il2ra_site2_2erj_normal_mot_HHH_b1_08185_000000063_0001_41_55_H_._HHH_b1_04971_af2_0001_0000600015_0000001_0 (protein)
# chain: SSSSSDSAEEALELAKEAYEKGDRSEVELILRYLELSLEDANDPRVEEAYELVEELLEELSSSSS
# B2: il2ra_site2_3nfp_normal_mot_HHH_b1_01086_000000225_0001_20_36_H_._HHH_b2_03611_0001_0000300035_0000001_0 (protein)
# chain: SSSSSEAEEELERLLRELEELLKRDPEEAHRLSARALNLAYEARDFEIFARLADISFALASSSSS
# B3: il2ra_site1_3nfp_sap_16_mot_5dea99290cf7e133ebc5b763b21a7a39_0001_000000141_0001_34_49_H_._ems_3hC_617_0002_0001_0000300017_0000001_0_0001 (protein)
# chain: NDKIAERLVRQAVEQNSPRILKKILEDLERVLGDPEEARERLRELLELVLGDPEEVERLLELAEE
# B4: il2ra_site1_3nfp_sap_8_mot_93ec910cbd4ebb8dd092c1ac1e61ab37_0001_1_af2_000000101_0001_16_31_H_._22fa1065b69cf192845a0250a7ccff51_0001_1_0001_0000400021_0000001_ … (protein)
# chain: SSSSDSVEWLQEMIERAFENNDRRQLRVLIKILEKAAEQFGDPEVEKLLEEAERLLEELNSSSSS
# B5: il2ra_site1_3nfp_normal_mot_HHH_b2_04366_af2_000000103_0001_1_19_H_._d3e5e791db42274430e6ef9f54efc4f5_0001_af2_0001_0000100007_0000001_0_af2pred_0001_af2pred_sw … (protein)
# chain: SAKEISELLREAARKDPEVSELLWEALRLFVKNEEEALRLLEELLKELGDPLVEEVLRLLEELAK
# B6: il2ra_site1_1z92_sap_8_mot_a31c9f16200a66e5ad31ddff700483a3_0001_1_000000069_0001_19_32_H_._HHH_b1_03395_0001_0000300021_0000001_0_0001_af2pred_0001_af2pred_1 (protein)
# chain: PEELAEEARELLENGNPEEARKVLEKLAKELGTEEAFKLDLERAERFTGNPEVALKALIAALARH
# B7: il2ra_site2_2erj_normal_mot_HHH_b1_06697_000000025_0001_41_54_H_._HHH_b2_03722_0001_0000300007_0000001_0_af2pred_0001_1_af2pred_swapped (protein)
# chain: SSSSSDKEEVEERVREILEEAEQVRDPREALKILEKADRLASENNNEEALELIHEVLQRLSSSSS
# B8: il2ra_site2_3nfp_sap_15_mot_HHH_b1_07089_af2_000000257_0001_1_17_H_._51cc31007119fa75359d0ea3f4aa2c22_0001_1_0001_0000100009_0000001_0_0001 (protein)
# chain: SSSSSAAEDSVHVLKRELEELGDRESIEELERLLEEIKEHNDPRLLLELYALLLRLYEESSSSSS
# B9: il2ra_site1_1z92_sap_21_mot_35b94aac26684153dbcc4bf06a514b74_0001_1_000000068_0001_35_49_H_._HEEHE_2006_af2_0001_0000400023_0000001_0_0001_af2pred_0001_af2pred (protein)
# chain: SSSSDEEEAAEEIVREVVEKLGLSEEDREALERDAEQSLRRGISERSVKQALEKAAKRERSSSSS
# B10: il2ra_site1_1z92_sap_11_mot_HHH_b2_00249_af2_000000052_0001_39_52_H_._HHH_b2_00616_af2_0001_0000400013_0000001_1_0001_af2pred_0001_af2pred (protein)
# chain: SSSSSEKRKEALELFEEANELFKRGNDEEAQELLRRALELAEEAGNRVLARAIEQALEDAESSSS
# B11: il2ra_site2_2erj_sap_22_mot_HHH_b2_08130_000000073_0001_1_17_H_._HHH_b1_02674_0001_0000300003_0000001_0_0001 (protein)
# chain: SSSSDVEELLEEIEELLRRGDREEAERLLHEAAELAFERNDFELFTEVVEVAHEIDRLRVSSSSS
# B12: il2ra_site2_3nfp_normal_mot_HHH_b1_01086_000000225_0001_20_36_H_._HHH_b1_01202_0001_0000300006_0000001_0_af2pred_0001_af2pred_swapped (protein)
# chain: SSSSDHERFALRAALLEIEVAIEAGDEKKVEKLIERLEILIKRLNDEEMEELLRKLKEELSSSSS
# B13: il2ra_site2_3nfp_normal_mot_HHH_b1_00660_af2_000000090_0001_40_57_H_._HHH_b1_07775_af2_0001_0000100002_0000001_1 (protein)
# chain: SSSSDEELEEEVEKLLEEAKKIEDKFEAFALVLRAREIAERLGDEELKQLVARVALEIYESSSSS
# B14: il2ra_site1_3nfp_normal_mot_eb5a5eebac1e5153f932cc6c3f4b2787_0001_af2_000000065_0001_18_33_H_._31bff7180b20e3ed47766ceefd9934be_0001_af2_0001_0000200025_0000001 … (protein)
# chain: DEEKELAELIAEAVEKNDPELLEEVVQELLKKLGDPKEASRLFEELLRKAGLSPEEIYLAMELVV
# B15: il2ra_site2_2erj_normal_mot_HHH_b1_04373_af2_000000118_0001_18_33_H_._HHH_b1_02368_af2_0001_0000200015_0000001_0 (protein)
# chain: SSSSDEELREEVEELLERAREAYEEGDLELVYELAVEAAHFAARNQDEELLELILEVVERLSSSS
# B16: il2ra_site1_1z92_normal_mot_HHH_b1_03515_000000289_0001_1_19_H_._HHH_b2_07175_0001_0000100001_0000001_0 (protein)
# chain: SSSSDRLERAAEIIVRVAVEANGLSEEQEKELEELARELVERGLDPLEIIKLLDRLAAELSSSSS
# B17: il2ra_site2_2erj_sap_28_mot_HHH_b1_06697_000000025_0001_41_54_H_._HHH_b1_07674_0001_0001200015_0000001_1_0001 (protein)
# chain: SSSSSDVKEAYEEIAELLARAAHIKDPEEVRKLLEEAERLAEENNDPFARKYVEFARRDFSSSSS
# B18: il2ra_site1_1z92_normal_mot_HHH_b2_01902_af2_000000252_0001_25_40_H_._HHH_b1_06549_af2_0001_0000100014_0000001_0_af2pred_dldesign_0_af2pred (protein)
# chain: SSSSSPLERAARQYVDAIKEIAGLSDEQYAELLAEAERLAAAGVPVRDIAKALDKRAAELLSSSS
# B19: il2ra_site2_3nfp_normal_mot_HHH_b2_00429_000000100_0001_21_37_H_._HHH_b1_08311_0001_0000300035_0000001_0 (protein)
# chain: SSSSDEEVERLIEEAEELLRNGNPEEAKRVISRATDLAYEAGDHRLFALLVDLVAVVAHLLSSSS
# B20: il2ra_site2_3nfp_normal_mot_HHH_b2_04451_000000238_0001_21_37_H_._HHH_b2_06904_0001_0000300014_0000001_0 (protein)
# chain: SSSSSSDEEEIEELLELVEKIDDQLERLQVLLEASKLAAELGDEELAREVLRLFAEIQSSSSSSS
# B21: il2ra_site1_3nfp_normal_mot_0eddeacbb14b769e73e254714f31e2f9_0001_af2_000000052_0001_37_51_H_._HHH_b1_00975_af2_0002_0000100004_0000001_0 (protein)
# chain: SSSSSDEEELRERVEELLEEAKHVSEEEASRLIEEAYRLVQENGNQELADLIYRVMREMISSSSS
# B22: il2ra_site2_3nfp_sap_4_mot_HHH_b2_00168_000000180_0001_1_21_H_._HHH_b2_05578_af2_0001_0000500013_0000001_0_0001 (protein)
# chain: SSSSDDVEEYLRAALALAREAIKQGDEELAEKILEMIRKAAEDAKDEEALEEAEELLKLVGSSSS
# B23: il2ra_site2_3nfp_normal_mot_HHH_b2_06150_000000217_0001_39_53_H_._HHH_b1_03322_0001_0000100005_0000001_0 (protein)
# chain: SSSSDIEERIEELLEEAKELIENGDPERAQEVLQEATHLAYEIRNSELFMRVAELLYLLRSSSSS
# B24: il2ra_site1_3nfp_sap_8_mot_HHH_b1_04221_000000040_0001_40_56_H_._16d56542c9725820401ab7c11c235cbe_0001_0001_0000300014_0000001_0_0001 (protein)
# chain: SSSSNEAAREATELMREIRRLLKEGNPEEARKLLEELEELAERNNDPVLKWLVRQFEESINSSSS
# Target: il2ra, P01589
# Assay: yeast display titration
# il2ra, P01589, sequence (P01589 whole entry): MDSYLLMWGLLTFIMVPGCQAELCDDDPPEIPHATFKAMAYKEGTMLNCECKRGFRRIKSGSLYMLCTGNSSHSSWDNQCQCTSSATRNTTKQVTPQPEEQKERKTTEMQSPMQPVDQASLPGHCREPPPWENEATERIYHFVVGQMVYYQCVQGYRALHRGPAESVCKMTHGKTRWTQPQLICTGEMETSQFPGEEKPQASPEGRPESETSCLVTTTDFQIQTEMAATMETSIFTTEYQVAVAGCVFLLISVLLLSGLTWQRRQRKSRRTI
row,Binder,apparent Kd
1,B1,no binding seen
2,B2,no binding seen
3,B3,no binding seen
4,B4,no binding seen
5,B5,no binding seen
6,B6,no binding seen
7,B7,no binding seen
8,B8,no binding seen
9,B9,no binding seen
10,B10,no binding seen
11,B11,no binding seen
12,B12,no binding seen
13,B13,no binding seen
14,B14,no binding seen
15,B15,no binding seen
16,B16,no binding seen
17,B17,no binding seen
18,B18,no binding seen
19,B19,no binding seen
20,B20,no binding seen
21,B21,no binding seen
22,B22,no binding seen
23,B23,no binding seen
24,B24,no binding seen

# From article PMC10163288
